IP6K1 inh: Primary qHTS assay for small molecule inhibitors of Inositol hexaphosphate kinase 1 (IP6K1) | activity change, % (series mostly up to about 58 µM) | 140,000 compounds, 0.81% hits | IP6K1 kinase, ADP-Glo luminescence, 2 h; stronger effect = lower value; in the data active = activity change below about -25%
Target sequence (Q92551 whole entry, looked up): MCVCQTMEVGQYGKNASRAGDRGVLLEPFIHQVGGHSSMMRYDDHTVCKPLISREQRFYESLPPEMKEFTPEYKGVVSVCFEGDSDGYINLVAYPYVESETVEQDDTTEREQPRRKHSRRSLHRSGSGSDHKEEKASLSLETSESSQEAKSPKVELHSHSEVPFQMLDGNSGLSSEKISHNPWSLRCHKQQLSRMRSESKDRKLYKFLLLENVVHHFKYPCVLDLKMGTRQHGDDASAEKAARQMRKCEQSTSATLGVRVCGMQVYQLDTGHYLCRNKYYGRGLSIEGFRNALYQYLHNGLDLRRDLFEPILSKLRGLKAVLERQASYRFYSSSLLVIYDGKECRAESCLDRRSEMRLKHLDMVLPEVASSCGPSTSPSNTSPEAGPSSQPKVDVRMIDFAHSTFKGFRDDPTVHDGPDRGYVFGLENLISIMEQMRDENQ
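ADP-Glo luminescence measures ADP made by human IP6K1 during a 2 h RT reaction with ATP/IP6 (mix at 1.3 mM/130 uM); top library doses 57.5 and 19.1 uM final.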
KDM5B inhibitor: Primary screen for KDM5B Histone Demethylases FDH-coupled qHTS. KDM5B demethylase, FDH-coupled NADH fluorescence (FDH is formaldehyde dehydrogenase). 220,000 compounds, 2.6% hits. AID 1347165, 2019. Potency, µM (top dose mostly 57.7 µM), hits mostly inhibitors; active = well fitted inhibition curve with a large enough effect; inconclusive = small, poorly fitted or top-dose-only effect; inactive = no such curve, though single readings can be large or run the other way; also: nearly all actives have a fitted effect of over 70% in size
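Measured: NADH fluorescence change, 30 min, RT. System: KDM5BΔAP 200 nM final, H3K4me3 peptide, α-KG, Fe(II), ascorbate, NAD⁺ plus FDH, pH 7.5 HEPES. Compounds: titrated, 10 min pre-incubation with enzyme.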
Numbers stand for hits; . = inactive; ? = inconclusive; / = no result given; [ ] = another dose, or the depositor's remark. An excerpt weighted towards active compounds, which were near 2.8% of everything screened.

SMILES | IP6K1 inh | KDM5B inhibitor
Cc1cc(NC(=O)c2cc3n(n2)CC(c2ccc4c(c2)OCO4)OC3)ccc1F (stereo not drawn) | . | 28µM
COc1cc(NC(=O)C2=C(C)OCCS2)c(Cl)cc1C(=O)NCc1cccc(C)c1 | / | .
O=C(c1ccoc1)N1CCN(c2nnc3ccccn23)CC1 | . | 32µM
COc1ccc(-c2cc3nc4c(c(=O)n3[nH]2)CN(C(=O)c2ccncc2)CC4)cc1 | . | .
Cc1cc2nc(SCC(=O)Nc3cc(Cl)ccc3C)[nH]c(=O)c2[nH]1 | / | .
O=C(Nc1ccccc1N1CCCCCC1)C1CCN(S(=O)(=O)c2cc(F)ccc2F)CC1 | / | .
N#Cc1cccc(-c2cn3c(n2)N(C(=O)C2CCC2)CCC3)c1 | . | 22µM
CNC(=O)NC(=O)C(C)Nc1cccc(Cl)c1C (stereo not drawn) | / | .
CNC(=O)[C@H]1C[C@]2(CCCCN(CCO)C2=O)N(C(=O)Cc2ccc(OC)cc2)[C@H]1c1ccco1 | . | /
CC(=O)Nc1cccc(-c2nccc3c(=O)cc(-c4ccncc4)oc23)c1 | . | ?
O=c1c2cnc(N3CCCCC3)nc2ccn1-c1ccccc1F | / | .
COc1ccc2[nH]c3c(c2c1)CCN(C)C31CCN(C(=O)c2ccccn2)CC1 | . | ?
Cc1c(NC(=O)C2CCN(S(=O)(=O)Cc3ccccc3F)CC2)c(=O)n(-c2ccccc2)n1C | / | .
Cn1nc(C2CCCN2)c2c(C(=O)N3CCOCC3)cc(C3CC3)nc21 (stereo not drawn) | . | ?
COc1ccc(NC(=O)C2CC(=O)N(c3n[nH]c4cccc(F)c34)C2)cc1 (stereo not drawn) | . | 25µM
Cc1cc2ccccc2n1CC(=O)N(C)Cc1ccc(C(N)=O)cc1 | / | .
CC(C)CCn1c(SCCCc2ccccc2)nc2c1c(=O)[nH]c(=O)n2C | / | .
CCOC(=O)c1ccc(NC(=O)CC2C(=O)N(c3ccc(F)cc3)C(=O)N2Cc2ccc3c(c2)OCO3)cc1 (stereo not drawn) | . | ?
CCCOc1nccnc1NC1CCN(C(=O)c2cccnc2)CC1 | . | 28µM
CC1(C(=O)NC2CCOCC2)CN(Cc2ccccc2)Cc2ccc(Nc3ccccc3)nc21 (stereo not drawn) | . | 28.2µM
COc1ccc(-c2nccc3c(=O)cc(N4CCOCC4)oc23)cn1 | . | 35µM
O=C1c2cnc(-c3cccnc3)nc2OCCN1Cc1ccccc1 | . | .
C=CCNC(=O)C(NC(=O)c1ccc(OC)cc1)C1CCN(C(=O)C2CC2)CC1 (stereo not drawn) | . | .
C=CCOc1ccc(C(=O)Nc2ccc(F)cc2)cc1 | / | .
Cc1cc(NC(=O)C(C)Sc2nc(Nc3ccccc3)c3ccccc3n2)no1 (stereo not drawn) | / | .
SMILES | IP6K1 inh | KDM5B inhibitor
COCc1cccc(-c2ccc3ncn(-c4ccc(F)cc4F)c(=O)c3n2)c1 | . | 32µM
CCOc1ccc(N(C(C)C(=O)N(Cc2ccccc2)Cc2ccccc2)S(C)(=O)=O)cc1 (stereo not drawn) | / | .
COc1ccc2[nH]c(=O)c(CN3CCOC(CN)C3)cc2c1 (stereo not drawn) | . | 25µM
Cc1csc2nc(COc3c(Cl)cccc3Cl)cc(=O)n12 | / | .
Cc1ccc(F)cc1-n1nc(-c2c(C)nc3scc(CC(=O)N4CCOCC4)n3c2=O)cc1C | . | ?
CCOc1ccc(-c2nc(CS(=O)Cc3ccccc3)cs2)cc1OC (stereo not drawn) | / | .
COc1ccc(C(=O)N[C@@H]2CN(c3ncccn3)C[C@H]2CN(C)C)c(OC)n1 | . | 25µM
COC(=O)c1ccc(COc2ccc(/C=C/c3nc4c(ccc5ccccc54)s3)cc2)cc1 | / | .
COc1ccc(CC(=O)NCCNC(=O)c2ccc(-c3cccc(C(F)(F)F)c3)cc2)cc1 | . | /
C1CCCN(CCNC2CCCC2)CC1 | / | .
O=C1COc2ccc(-c3cccc(O)c3)nc2CN1Cc1ccc(C(F)(F)F)cc1 | . | .
CCCS(=O)(=O)N1CC[C@@H](CC(=O)O)[C@@H](CC2=NCCc3cc(OC)ccc32)C1 | . | 31.6µM
CC(Oc1ccccc1)C(=O)Nc1ccc(OCc2ccccc2)cc1 (stereo not drawn) | / | .
FC(F)(F)C1(C(F)(F)F)C2C=CC(C2)N1c1nccs1 (stereo not drawn) | / | .
CNCC(=O)NC1CCCN(c2ccc(C(F)(F)F)cn2)C1 (stereo not drawn) | . | 28.2µM
COc1ccc(-n2cc(CN3CCCC(CO)C3)c(-c3cccc(F)c3)n2)cc1 (stereo not drawn) | . | 35.5µM
Fc1ccc(Cc2nc3nccc(-c4cccs4)n3n2)cc1 | . | 28µM
O=C(Nc1ccc(S(=O)(=O)N(Cc2ccccc2)c2ccccc2)cc1)c1ccc(F)cc1 | -28 | .[11.5 µM]
CN1CCC([C@@H]2CN(C(=O)c3ccc4cc[nH]c4c3)C[C@H]2C(N)=O)CC1 | . | 20µM
Cc1ccc(C)c(-n2nc(-c3c(C)nc4scc(CC(=O)N5CCOCC5)n4c3=O)cc2C)c1 | . | 28.2µM
O=C1CC(c2ccccc2)N(Cc2ccccn2)CCCCCN1 (stereo not drawn) | . | .
COc1ccc(C(=O)NCc2nnc3cc(-c4nc(C(C)C)no4)ccn23)cc1F | . | 10µM
O=C1NCc2ccccc2CC12CCCN2Cc1ccnc2ccccc12 (stereo not drawn) | . | 50µM
COc1cc2c(cc1OC)C(C[C@H]1CN(S(=O)(=O)c3ccc(C#N)cc3)CC[C@H]1CC(=O)O)=NCC2 | . | 28µM
O=C1c2cccn2CC(CNS(=O)(=O)Cc2ccccc2)N1Cc1ccccc1 (stereo not drawn) | . | .
SMILES | IP6K1 inh | KDM5B inhibitor
COc1ccc(C(=O)Oc2cccc(OC(=O)c3ccc(OC)cc3)c2)cc1 | / | .
CCc1ccc(C(=O)N2CCCN(c3nnc4ccccn34)CC2)cc1 | . | 25µM
CN(Cc1ccc(C(=O)NCC(F)(F)F)cc1)C(=O)c1cc(F)cc(F)c1 | / | .
CC1(C(=O)Nc2ccccc2)CN(Cc2ccccc2)Cc2ccc(N3CCOCC3)nc21 (stereo not drawn) | . | 12.6µM
Cc1ccccc1CNC(=O)CCc1ccnc(N2CCOCC2)c1 | . | 22.4µM
CCc1ccc(CNC(=O)C2(Cc3cccnc3)CCCCC(=O)N2)cc1 (stereo not drawn) | . | /
C[S+](=O)([O-])N1Cc2ccccc2CC2(CCCN(CC3CCCCC3)C2)C1 (stereo not drawn) | . | .
O=C(CCc1ncc(-c2ccc(Cl)cc2)o1)N1CCCC(O)C1 (stereo not drawn) | / | .
O=C(CCSc1nc2cc(Cl)ccc2s1)NC1CCCCC1 | / | .
CN(CCC#N)C(=O)COC(=O)c1nn(Cc2ccccc2)c(=O)c2ccccc12 | / | .
Nc1ccc2oc(-c3ccc4ccccc4c3)nc2c1 | / | .
CC(C)OCCCNC(=O)c1cc(-c2ccccc2F)nc2c1cnn2C | . | /
CC(C)c1ccc(NC(=O)C(NS(=O)(=O)c2ccc3c(c2)CCC(=O)N3)c2ccccc2)cc1 (stereo not drawn) | . | .
COc1cc(NC(=O)O[C@@H]2CC[C@]3(C)C(CC[C@@H](O)[C@H]3CC(=O)N3CCCCC3)[C@]2(C)CO)cc(OC)c1OC (stereo partly drawn) | . | ?
Cc1ccc(-c2cc3c(=O)n(CCNC(=O)c4ccc(F)c(F)c4)ccn3n2)cc1C | . | ?
Cc1cccc(NC(=O)Cn2c(N(C)Cc3ccccc3)nc(C)cc2=O)c1 | . | .

Screening data as filed in PubChem BioAssay.
